# In PubChem BioAssay AID1628 (Sanford-Burnham Center for Chemical Genomics, 2009):
# The whole screen tested about 190,000 compounds, of which about 930 (0.49%) were called active.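 The calls were made as follows: active = z-score of insulin promoter reporter brightness in nuclei below -3 at 5 µM, with at least 500 cells counted; inconclusive = wells with under 500 cells, flagged as toxic or sparse; inactive = the rest.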 The list shows a part of the results. Potency and affinity values are given separately.
# Experiment: insulin promoter down-regulators in MIN6 cells, imaging, high-content screening, mouse beta cells (AID 1628)
# Conditions: MIN6 insulin promoter GFP reporter, at 5 µM, active compounds read low
row,Structure (SMILES),z-score
1,CCCN1C(=O)/C(=C/c2c(N3CCNC(=O)C3CC(=O)OCC)nc3c(C)cccn3c2=O)SC1=S (stereo not drawn),12.1 (inactive)
2,CCCN1C(=O)c2ccccc2NC1c1ccc(C)cc1 (stereo not drawn),2.64 (inactive)
3,COC(=O)c1[nH]c2cccc(Cl)c2c1NC(=O)CN(C)C1CCCCC1,3.5 (inactive)
4,Cc1n[nH]c(C)c1N1C(=O)c2cccc3c(N4CCCCCC4)ccc(c23)C1=O,8.27 (inactive)
5,Cc1[nH]c2ccccc2c1C(=O)CN1CCCCC1C (stereo not drawn),-1.61 (inactive)
6,COc1cc2c(cc1OC)C1=CC(=O)C(=O)N1C(C)(C)C2,6.34 (inactive)
7,CCNc1c(N)c(=O)oc2ccccc12,-0.02 (inactive)
8,CCOc1ccc(NC(=O)Cn2c(=O)oc3ccccc32)cc1,3.64 (inactive)
9,CCOc1ccccc1CNC(=O)c1cn(C)c(=O)c2c1c1ccccc1n2C,1.59 (inactive)
10,CCCc1nc2ccc(NC(C)=O)cc2c(=O)n1Cc1ccc(Cl)cc1,3.64 (inactive)
11,Cc1cccc(NC(=O)Cn2cc([N+](=O)[O-])cn2)n1,2.86 (inactive)
12,CCC(C)(C)n1nnnc1C(c1ccccc1)N1CCN(C2CCCC2)CC1 (stereo not drawn),-4.27 (active)
13,Cc1ccc(-n2ncc(Br)c(Br)c2=O)cc1,-4.97 (active)
14,NS(=O)(=O)c1ccc(NC(=S)NCc2ccccc2)cc1,-4.47 (active)
15,c1ccc(CN2CCN(c3nc(NCc4ccco4)c4ccccc4n3)CC2)cc1,-3.17 (active)
16,CN(C)C(=O)C12CCC(C)(c3nc4ccccc4nc31)C2(C)C (stereo not drawn),3.42 (inactive)
17,CCN(CC)c1ccc(C(=O)N/N=C/c2ccc(N3CCOCC3)cc2)cc1,3.38 (inactive)
18,CCOC(=O)c1c(NC(=O)c2nn(CC)cc2Br)c(C#N)cn1-c1ccccc1,-3.62 (active)
19,Cc1cc(/C=C2\SC(=S)NC2=O)c(C)n1-c1ccc(O)cc1,3.66 (inactive)
20,O=c1cc(O)c2c(=O)n(-c3ccccc3)c3c(c2o1)CCCCCC3,-4.17 (active)
21,Cc1cc(C)n(C(=O)CCC2COc3ccccc3O2)n1 (stereo not drawn),3.53 (inactive)
22,O=c1c2nnn(Cc3ccccc3)c2ncn1C/C=C/c1ccccc1,-5.83 (active)
23,CC(/C=N/NC(=O)c1ccncc1)=C\c1ccc(C(C)C)cc1,3.19 (inactive)
24,Cc1cc2nc3c(=O)n(C4CCCCC4)c(=O)[nH]c3nc2cc1N,7.94 (inactive)
25,CC(=O)CCc1c(C)c2cccc(C)c2[nH]c1=O,-0.43 (inactive)
26,CCOC(=O)c1ccc(Nc2ccc(-c3ccc(OC)c(OC)c3)nn2)cc1,-3.46 (active)
27,COc1cccc(NC(=O)N2CCN(c3nnnn3-c3ccccc3)CC2)c1,3.09 (inactive)
28,CCN1C(=O)CSc2ccc(C(=O)NCc3ccccc3OC)cc21,3.1 (inactive)
